Assay results taken from publication PMC4336329 (PLoS ONE, 2015).
The whole screen tested about 310,000 compounds, of which about 14,000 (4.5%) showed an effect of 50% or more. The effect is printed as a negative number. For the sample, strong results were picked, then their nearest neighbours and some compounds at random.

Target: human ether-à-go-go-related gene (hERG) potassium channel (human, UniProt Q12809)
Test: primary screen, population patch clamp on CHO cells stably expressing hERG; higher = less effect of the substance
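Also: peak tail current of the secondary pulse compared with the same well before compound.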

human ether-à-go-go-related gene (hERG) potassium channel, sequence (Q12809 whole entry, looked up): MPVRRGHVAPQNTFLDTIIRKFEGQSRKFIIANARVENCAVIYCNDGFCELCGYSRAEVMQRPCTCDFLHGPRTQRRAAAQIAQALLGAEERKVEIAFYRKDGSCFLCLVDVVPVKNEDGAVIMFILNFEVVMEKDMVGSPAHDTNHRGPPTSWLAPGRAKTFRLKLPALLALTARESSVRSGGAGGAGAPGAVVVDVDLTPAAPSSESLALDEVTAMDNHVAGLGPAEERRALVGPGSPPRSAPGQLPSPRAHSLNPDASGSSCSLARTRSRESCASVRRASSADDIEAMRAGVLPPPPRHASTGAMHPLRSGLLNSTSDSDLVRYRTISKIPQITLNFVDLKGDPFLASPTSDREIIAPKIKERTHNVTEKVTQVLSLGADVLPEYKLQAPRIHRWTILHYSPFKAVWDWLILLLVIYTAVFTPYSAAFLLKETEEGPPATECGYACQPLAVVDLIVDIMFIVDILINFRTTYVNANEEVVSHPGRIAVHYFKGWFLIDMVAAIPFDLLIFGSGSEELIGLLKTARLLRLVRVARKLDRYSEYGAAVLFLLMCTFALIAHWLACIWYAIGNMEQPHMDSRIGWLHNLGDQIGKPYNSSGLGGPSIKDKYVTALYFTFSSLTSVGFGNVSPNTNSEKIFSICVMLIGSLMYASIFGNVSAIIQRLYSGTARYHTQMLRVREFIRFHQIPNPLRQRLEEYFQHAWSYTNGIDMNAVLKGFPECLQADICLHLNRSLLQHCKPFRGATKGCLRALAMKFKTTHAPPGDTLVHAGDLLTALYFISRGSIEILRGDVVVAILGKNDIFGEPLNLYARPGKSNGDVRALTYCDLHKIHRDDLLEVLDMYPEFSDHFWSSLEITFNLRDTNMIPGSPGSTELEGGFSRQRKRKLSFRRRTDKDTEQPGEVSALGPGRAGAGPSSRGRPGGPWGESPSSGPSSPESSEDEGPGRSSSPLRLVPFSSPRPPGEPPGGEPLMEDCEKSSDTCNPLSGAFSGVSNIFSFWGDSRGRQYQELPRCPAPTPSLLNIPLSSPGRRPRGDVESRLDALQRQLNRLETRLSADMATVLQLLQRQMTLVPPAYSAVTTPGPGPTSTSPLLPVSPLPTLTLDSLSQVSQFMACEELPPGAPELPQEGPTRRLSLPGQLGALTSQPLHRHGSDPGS

Compound | hERG current change (%, negative = inhibition) at 10uM
Cc1ccccc1C(=O)Nc1ccc(N2CCN(C)CC2)nc1 | -1.6%
COc1ccc2cc(C3=CC(=O)C[C@H](c4ccc5c(c4)OCO5)C3)ccc2c1 | 17.3%
Cc1cc(C)n2nc(C(=O)N3CCN(c4ccc([N+](=O)[O-])cc4)CC3)nc2n1 | -71.4%
Cc1nn(C)c(C(=O)Nc2ccc(S(=O)(=O)NC34CC5CC(CC(C5)C3)C4)cc2)c1Br | 9.77%
CCC(NC(=O)c1ccccc1NC(=O)c1ccco1)C(=O)NNC(=O)c1ccc(OC)cc1 (stereo not drawn) | 10.3%
O=C(NC(=S)Nc1ccccc1)c1cc([N+](=O)[O-])ccc1N1CCOCC1 | 6.13%
C=CCNC(=O)c1oc2ccc(S(=O)(=O)N3CCC4(CC3)OCCO4)cc2c1C | 0.761%
Cl.OC(COc1ccc(Br)cc1)CN1CCCC1 (stereo not drawn) | -24.3%
Cc1ccc(OC2CCN(C(=O)C3CCC(=O)N(C4CC4)C3)CC2)cc1 (stereo not drawn) | -15.8%
Cc1ccc(C)c(-n2cc(CN3CCCN(C=O)CC3)c(-c3ccccc3)n2)c1 | -31.9%
COC(=O)[C@@]12CCCCN1[C@H](c1ccc(SC3CCCCC3)c(OC)c1)[C@@H]1C(=O)N(C)C(=O)[C@@H]12.O=C(O)C(F)(F)F | 19.8%
COCCn1c(Br)nc2c1c(=O)n(C)c(=O)n2C | 8.14%
Cc1cc(OCc2cc(C(=O)NCCN3CCCCC3CO)no2)cc(C)c1Cl (stereo not drawn) | -65.8%
CCOC(=O)C1CCN(Cc2cn[nH]c2-c2ccccc2)CC1.O=C(O)C(=O)O | -9.8%
Cc1ccc(S(=O)(=O)NCC(=O)OCC(=O)c2ccc(Cl)s2)cc1 | 1.12%
CCOc1ccc2nc(NC(=O)c3cnccn3)sc2c1 | 2.76%
CC(C)Cc1ccc(S(=O)(=O)N2CCN(C(=O)c3ccco3)CC2)cc1 | -11.1%
CN1CCN(C(=O)/C=C/c2ccc([N+](=O)[O-])cc2)CC1 | -67%
NC(=O)C1CCN(C2=C(Cl)C(=O)c3ccccc3C2=O)CC1 | 13.6%
O=C(NC1CC2CCC1C2)c1ccco1 (stereo not drawn) | -5.69%
Cc1cccc(CN2C(=O)[C@@H]3Cc4c([nH]c5ccccc45)C(C)(C)N3C2=O)c1 | -0.614%
CCCCOc1ccc(CSC2=NCCN2)cc1[N+](=O)[O-].Cl | -68.7%
C=CCCC1(C)C(=O)N(c2ccccc2)c2ccccc21 (stereo not drawn) | -3.56%

Compound | hERG current change (%, negative = inhibition) at 10uM
O=C(NC1CC1)C1CCN(C2CCN(C(=O)Cc3ccc(F)cc3)CC2)CC1 | -2.99%
O=S(=O)(Nc1ccccc1F)c1ccc(Cl)nc1 | 5.63%
CC(=O)N1N=C2/C(=C/c3ccccc3)CCCC2C1c1ccccc1 (stereo not drawn) | -10.5%
CN(C)CCCn1c(SCC(=O)N2c3ccccc3Sc3ccccc32)nc2ccccc2c1=O | -39.5%
Cc1ccc(S(=O)(=O)N2CCC(=O)N(CCOCc3ccc(Cl)cc3)CC2)cc1 | -60.1%
Cc1ccc(C(=O)N/C(=C/c2ccc(-c3cccc([N+](=O)[O-])c3)o2)C(=O)NCCCN(C)C)cc1 | -80%
O=C(Cn1c(=O)n(-c2cccc(Cl)c2)c(=O)n1CC(=O)N1CCCCC1)N1CCCCC1 | 4.64%
COc1ccc(C(=O)C2CCCN(Cc3ccc4nonc4c3)C2)c(OC)c1 (stereo not drawn) | -66.7%
COC(=O)c1cc2sc(Cl)cc2n1CC(=O)N1CCCc2ccccc21 | -1.75%
O=C(CSc1nnc(CNC(=O)c2ccco2)o1)Nc1ccc(OC(F)(F)F)cc1 | -52.6%
CCC(C)NC(=O)CSC1=Nc2ccccc2C2=NC(CC(=O)NCc3ccc(F)cc3)C(=O)N12 (stereo not drawn) | -11.4%
COc1ccc(N2CCN(C(=S)NCCc3ccccc3)CC2)cc1 | -5.71%
Cc1cccc(OCC(=O)Nc2ccc(N3CCN(C(=O)c4ccco4)CC3)cc2)c1 | -28.1%
Br.C=CCN1C(c2ccc(Br)cc2)=CS/C1=C(/C#N)c1nnc(N2CCOCC2)n1-c1ccccc1 | -13.4%
O=C(NC1CCCCC1)N1CCC(c2nc3ccc(Cl)cc3[nH]2)CC1 | -34.3%
CC(C)CC(COCc1ccc(Cl)cc1)N1CCN(C(=O)c2cccc(C(F)(F)F)c2)CCC1=O (stereo not drawn) | -38.1%
O=C(c1ccc2c3c(cccc13)CC2)C1CCCN(Cc2ccncc2)C1 (stereo not drawn) | -51.5%
O=C(N/C(=C\c1ccccc1Cl)C(=O)N1CCOCC1)c1ccc([N+](=O)[O-])cc1 | -66%
CSc1ccc(/C=C/C(=O)NC23CC4CC(CC(C4)C2)C3)cc1 | 14.6%
CCOC(=O)C1CCCN(CCC(C)c2ccccc2)C1 (stereo not drawn) | -36.5%
O=C(NC(=S)Nc1ccc(Br)cn1)c1cncc(Br)c1 | 11.3%
CC(=O)c1c(N2CCN(c3ccccn3)CC2)nc(=S)n(-c2ccccc2)c1C | -32.3%
